Shown are actives, neighbours in structure and some others; about 0.78% of the full set was active somewhere.
PKA-R1A act = activators of PKA-R1A complex; activation, % at 11.4 µM; PKA-R1A dissociation, Cy5-IP20 fluorescence polarization; scaled: DMSO 0%, 113 µM cGMP 100%; 340,000 compounds, 0.083% hits;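 active = percent activation above the mean of all tested compounds plus 3 SD, cut at about 19% in these data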;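 also: higher means more PKAc released from R1A so a rise in polarization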
Yeast superoxide = yeast age-related superoxide inhibition as caloric restriction mimetic; 330,000 compounds, 0.18% hits; S. cerevisiae aged cells, superoxide DHE fluorescence; active compounds read low; superoxide response (% of plate mean), % at 10 µM;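 active = superoxide response under a set limit, about three screen SD below normal, cut at about 65% in these data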;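 also: yeast aged for seven days with compound at 30 °C before DHE staining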
PolyA inhibitor = inhibitors of polyadenylation in S. cerevisiae; S. cerevisiae SKY197-pL101 polyadenylation reporter, beta-gal luminescence; efflux-impaired pdr1/pdr3 knockout yeast; score 100 = 6 SD above DMSO; activity score, % at 12 µM; 300,000 compounds, 0.02% hits;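 active = lowest replicate activity score at least 50, where 100 means six control SD above control mean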;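 also: yeast exposed to compound for 9 h at 30 °C; higher score means more reporter readthrough which indicates perturbed polyadenylation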
PKA-R2B act = activators of human PKA-R2B complex; PKA-R2B holoenzyme dissociation, Cy5-IP20 fluorescence polarization; R2B truncated from residue 108, S112A mutant; 0% DMSO only, 100% 113 µM cGMP; activation, % at 11.4 µM; 340,000 compounds, 0.079% hits; AID 504700;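 active = activation above a cutoff set at the mean over all compounds plus 3 SD, cut at about 18% in these data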;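 also: higher means more holoenzyme dissociation and a rise in polarization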
Target sequence (P31323 whole entry, looked up, other chains not shown, the tested form may be a part): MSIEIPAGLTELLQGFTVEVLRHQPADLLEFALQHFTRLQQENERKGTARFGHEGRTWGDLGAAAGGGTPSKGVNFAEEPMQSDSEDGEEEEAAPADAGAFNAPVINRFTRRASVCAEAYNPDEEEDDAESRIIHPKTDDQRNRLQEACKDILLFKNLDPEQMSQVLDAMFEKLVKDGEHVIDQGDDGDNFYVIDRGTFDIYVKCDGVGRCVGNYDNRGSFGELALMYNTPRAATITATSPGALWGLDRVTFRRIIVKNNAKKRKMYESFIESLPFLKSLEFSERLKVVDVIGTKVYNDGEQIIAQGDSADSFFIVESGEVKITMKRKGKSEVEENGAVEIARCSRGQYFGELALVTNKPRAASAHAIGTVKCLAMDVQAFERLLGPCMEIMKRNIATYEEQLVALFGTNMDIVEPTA
V-ATPase pHluor = yeast V-ATPase proton transport regulation by pHLuorin; S. cerevisiae, pHLuorin cytosolic pH fluorescence; response, % at 10 µM; 350,000 compounds, 0.37% hits; AID 504577; in the data active = response mostly above about 7.3%, no sharp cut-off; inactive = mostly below about 5.4%; also: actives read high
JMJD2C inh = inhibitors of human GASC-1 (JMJD2C) demethylase; Q9H3R0; GST-JMJD2C(1-420) H3K9me3 demethylation, DELFIA europium; inhibition, % at 2.35 µM; 330,000 compounds, 0.069% hits; AID 2099;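 active = more than half of a compound's replicate wells show inhibition beyond 50%, single wells judged on their own value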;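 also: signal counts dimethyl H3K9 product captured on neutravidin plate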
Superoxide pick = confirmation of caloric restriction mimetics inhibiting yeast age-related superoxide; shares compounds with Yeast superoxide; S. cerevisiae aging, superoxide DHE fluorescence; active compounds read low; superoxide response (% of plate), % at 10 µM; AID 434994; 850 compounds, 1% hits;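 active = superoxide signal below 65% of the plate average of sample wells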;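 also: cells aged with compound for 7 days at 30 degrees C before staining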
DHE counter = compound alters DHE oxidation or fluorescence in yeast | shares compounds with Yeast superoxide | S. cerevisiae BY4741, flow cytometry; active compounds read low | fluorescence response, % at 10 µM | 850 tested, under 10 active;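 active = fluorescence response below 15%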;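 also: lower means stronger quenching of DHE signal or ROS scavenging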
Of the large screens only hits and unclear results are named; the others gave an inactive call (follow-up assays come after a bar, where shown).

CCS(=O)(=O)c1nc(S(=O)(=O)c2ccc(C)cc2)c(N2CCN(C)CC2)s1	none
CCCCn1c2ccccc2c2cc(CC(N)=O)ccc21	none | Superoxide pick inactive | DHE counter inactive
COc1ccc(Nc2nc(-c3sc(N)nc3C)cs2)cc1	none
C=CCN(Cc1cc(OC)ccc1OC)C(=O)c1cc2ccc(OC)cc2[nH]1	none
O=C(CCc1nnc(CCCCc2ccccc2)o1)N1CCCCC1CCO (stereo not given)	none
CCOC(=O)CCn1c(CC(=O)OCC)nc2ccccc21	none
Cc1cccc(-n2nnnc2SCC(=O)Nc2cccc(S(N)(=O)=O)c2)c1	none
Oc1cccc2oc(=S)[nH]c12	none (no result: Yeast superoxide, PolyA inhibitor, JMJD2C inh)
COc1ccc(NC(=O)CSc2nnc(-c3cccnc3)o2)c(OC)c1	none
CCn1c(C)nc2c(=O)oc3ccccc3c21	Yeast superoxide 65 | Superoxide pick inactive | DHE counter inactive
CCOC(=O)c1c(C)nc2ccc(Cl)cc2c1-c1ccccc1	Yeast superoxide 62 | Superoxide pick inactive | DHE counter inactive
COc1cc(CC(=O)N(CC(C)C)C2CCS(=O)(=O)C2)cc(OC)c1OC (stereo not given)	none (no result: PolyA inhibitor)
NC(=NC(=O)c1ccc(OC(F)(F)F)cc1)c1ccc(C(F)(F)F)cn1	Yeast superoxide 62 | Superoxide pick inactive | DHE counter inactive
Cc1ccc(-c2nnc(Nc3ccc(O)cc3)c3ccccc23)cc1S(=O)(=O)NCCO	none | Superoxide pick inactive | DHE counter inactive
C#CCSc1nnc(-c2ccc(C)cc2)o1	none | Superoxide pick inactive | DHE counter inactive
O=C(COC(=O)Cc1ccc(S(=O)(=O)N2CCOCC2)s1)Nc1ccccc1	none (no result: PolyA inhibitor)
Cc1ccc(C(=O)Nc2ccc(S(=O)(=O)Nc3cnc4ccccc4n3)cc2)cc1	none
COc1ccc(CCNC(=O)CNS(=O)(=O)c2ccc(N(C)C)c([N+](=O)[O-])c2)cc1OC	Yeast superoxide 65 | Superoxide pick inactive | DHE counter inactive
COc1ccc(S(=O)(=O)NC(N)=NCCc2ccc(OC)c(OC)c2)cc1C	Yeast superoxide 64 | Superoxide pick inactive | DHE counter inactive
C#CCSc1nnc(-c2ccc(O)cc2)o1	none | Superoxide pick inactive | DHE counter inactive
CCN(CC)c1ccc(/C=C/c2cc(-c3ccccc3)c3ccccc3n2)cc1	Yeast superoxide 55 | Superoxide pick inactive | DHE counter inactive
COc1ccc2c(c1)C(c1ccc(C)o1)=NNC(c1ccccc1)=N2	none
COc1cc(CNC(=O)c2cc(C(=O)NCc3cc(OC)cc(OC)c3)n(C)n2)cc(OC)c1	none (no result: Yeast superoxide, PolyA inhibitor, JMJD2C inh)
COc1ccc(S(=O)(=O)Nc2cccc(Cl)c2)cc1OC	none | Superoxide pick inactive | DHE counter inactive
O=C(NCCc1ccccc1F)C1CCC(=O)N(CCCN2CCCC2=O)C1 (stereo not given)	none
CCCn1c(SC(C)C(=O)NCC2CCCO2)nc2sc3c(c2c1=O)CCC3 (stereo not given)	none
Cc1ccc(-c2nnc(Nc3ccc(OCC(N)=O)cc3)c3ccccc23)cc1S(N)(=O)=O	none | Superoxide pick inactive | DHE counter inactive
O=C(C1CCCN(S(=O)(=O)c2cc(Cl)ccc2Cl)C1)N1CCCC1 (stereo not given)	PolyA inhibitor inconclusive
NS(=O)(=O)c1ccc(NS(=O)(=O)c2ccc(Br)cc2)cc1	none | Superoxide pick inactive | DHE counter inactive
C#CCOCCOCCOCCNc1nc(N2CCN(C(=O)[C@H](CCC(=O)O)n3cc([C@@H](N)[C@H](C)CC)nn3)CC2)nc(N2CCN(C(=O)[C@H](CCC(=O)O)n3cc([C@@H](N)CCSC)nn3)CC2)n1	none (no result: PolyA inhibitor)
Cc1ccc(-c2nnc(Nc3ccc(CC(N)=O)cc3)c3ccccc23)cc1S(N)(=O)=O	none | Superoxide pick inactive | DHE counter inactive
Oc1ccc(-c2nnc(SCc3ccccc3)o2)cc1	none
O[C@@H]1CN(C2CCCCC2)CC[C@H]1N1CCN(CCc2ccccc2)CC1	none
Cc1cccc(NS(=O)(=O)c2cc(C(=O)N3CCN(C)CC3)ccc2C)c1	Yeast superoxide 64 | Superoxide pick inactive | DHE counter inactive
Cc1cc(C)n2nc(C(=O)OCC(=O)c3c[nH]c4ccccc34)nc2n1	none
O=C(CN1CCN(c2ccccn2)CC1)Nc1cc(F)ccc1F	none | Superoxide pick inactive | DHE counter inactive
CCCN(CC(=O)Nc1ccccc1OC)C(=O)c1ccncc1	none
CC(=O)c1nnn(-c2ccccc2C#N)c1C	none
COc1ccc(CC(=O)Nc2nc(-c3cccnc3)cs2)cc1	Yeast superoxide 63 | Superoxide pick inactive | DHE counter inactive
Cc1cc(N2CCN(c3cccc(C(F)(F)F)c3)CC2)n2nc(C)nc2n1	none
CN(C(=O)CSc1nnc(-c2cccnc2)n1-c1ccccc1F)C1CCS(=O)(=O)C1 (stereo not given)	none
COc1ccc(S(=O)(=O)Nc2ccc(F)c(F)c2)cc1Cl	none | Superoxide pick inactive | DHE counter inactive
Cc1cc(-c2nnc(SCC(=O)Nc3ccccc3)n2C)no1	Yeast superoxide 58 | Superoxide pick inactive | DHE counter inactive
CNC(=O)c1ccc(Nc2nnc(-c3ccc(C)c(S(N)(=O)=O)c3)c3ccccc23)cc1	none | Superoxide pick inactive | DHE counter inactive
O=C(Nc1ccc2c(c1)C(=O)OC2)c1ccc(F)cc1F	none
c1ccc2[nH]c3cc4ncnc4cc3nc2c1	Yeast superoxide 40 | Superoxide pick 47 | DHE counter inactive
COc1ccc(CCNC(=O)CCNS(=O)(=O)c2cccc(Cl)c2)cc1OC	Yeast superoxide 59 | Superoxide pick inactive | DHE counter inactive
CC1(C)CC(=O)c2c(-c3cccs3)n[nH]c2C1	Yeast superoxide 64 | Superoxide pick inactive | DHE counter inactive
CC(=NCCc1ccccc1)C1=C(O)C(c2ccccc2)OC1=O (stereo not given)	Yeast superoxide 52 | Superoxide pick inactive | DHE counter inactive
CC(=O)c1ccc(S(=O)(=O)N2CCCCC2C(=O)O)cc1 (stereo not given)	none
COc1ccccc1N1CCN(CC(=O)Nc2cc(F)ccc2C)CC1	none
CCN(C(=O)COC(=O)c1cc(-c2cccs2)nc2ccccc12)C1CCS(=O)(=O)C1 (stereo not given)	none
COc1cc(OC)cc(C(=O)NCC(C)NC(=O)c2cc(OC)cc(OC)c2)c1 (stereo not given)	none
O=c1nc(SCc2c(F)cccc2Cl)nc(-c2ccccc2)[nH]1	none (no result: PKA-R1A act, PKA-R2B act, V-ATPase pHluor)
N#Cc1ccc(Nc2ccccc2)c(N)c1	Yeast superoxide 61 | Superoxide pick inactive | DHE counter inactive
